{
  "source": "PubChem BioAssay AID1578",
  "about": "(Sanford-Burnham Center for Chemical Genomics, 2009)",
  "note": "Hit rate of the full screen: of about 290,000 compounds, about 3,000 (1%) were called active. The sample holds actives, similar compounds and a random draw of the others, so the mix is not that of the screen. Values without a mark were called inactive. Rule as the data show it: active = inhibition mostly above about 36% (no sharp cut-off); inactive = mostly below about 34%.",
  "data": [
    {"assay": "inhibition of NOD1-driven NF-kB reporter – cell-based, luminescence, uHTS, primary screen (AID 1578);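 also: HEK-293T reporter cells stimulated with the NOD1 agonist gamma-tri-DAP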", "conditions": "NOD1-driven NF-kB luciferase reporter cells, at 4 µM, active compounds read high", "values": [
      {"smiles": "O=C(Nc1cccc(Cl)c1)Nc1cccc(C(=O)O)c1", "inhibition": "-9.6%"},
      {"smiles": "Cn1nnnc1SCCNCc1ccncc1", "inhibition": "-3.9%"},
      {"smiles": "NC1=NC(=O)/C(=C/c2cccc(F)c2)S1", "inhibition": "-12%"},
      {"smiles": "O=C(NNC(=O)C12CC3CC(CC(C3)C1)C2)c1ccccn1", "inhibition": "102% (active)"},
      {"smiles": "CCN1CCN(Cc2ccc(C(=O)Nc3ccc(C)c(NCc4cnc(NC(=O)OC)cn4)c3)cc2C(F)(F)F)CC1", "inhibition": "-2.2%"},
      {"smiles": "COc1ccc([N+](=O)[O-])c(S(=O)(=O)c2ccccc2)n1", "inhibition": "61.7% (active)"},
      {"smiles": "CC1(C)CN=C(N(C(=O)Nc2ccccc2)c2ccccc2F)S1", "inhibition": "-4.1%"},
      {"smiles": "CCOC(=O)C1CCCN(C(=O)CNC(=O)c2nn(-c3ccc(OC)c(Cl)c3)c(=O)c3ccccc23)C1", "note": "(centres undefined)", "inhibition": "-5.1%"},
      {"smiles": "Cc1c(C(C)C)c(=O)n(-c2ccc(S(=O)(=O)NC(C)C)cc2)n1C", "inhibition": "8.6%"},
      {"smiles": "Cc1nc2ccccn2c1-c1ccnc(SCc2ccc(Cl)cc2)n1", "inhibition": "37.7% (active)"},
      {"smiles": "O=C(O)c1cccc(N2C(=O)/C(=C/c3ccc([N+](=O)[O-])cc3)C=C2c2ccccc2)c1", "inhibition": "55.4% (active)"},
      {"smiles": "Cc1c(NC(=O)CC(=O)Nc2c(C)n(C)n(-c3ccccc3)c2=O)c(=O)n(-c2ccccc2)n1C", "inhibition": "14.4%"},
      {"smiles": "N#CC(Cc1cccc(CC(C#N)(c2ccccc2)c2ccccc2)c1)(c1ccccc1)c1ccccc1", "inhibition": "4.8%"},
      {"smiles": "Cc1oc(-c2cc(F)ccc2F)nc1CN1CCN(c2cnccn2)CC1", "inhibition": "-26%"},
      {"smiles": "COc1ccc(C(=O)N/N=C/C(Br)=C/c2ccccc2)cc1", "inhibition": "26.8%"},
      {"smiles": "CCOC(=O)c1cccc(N2C(=O)C3C4C=CC(CC4)C3C2=O)c1", "note": "(centres undefined)", "inhibition": "7.8%"},
      {"smiles": "CCOC(=O)c1c(NC(=O)C(=O)N/N=C/c2ccc(O)c(OC)c2)sc2c1CCCCC2", "inhibition": "81.2% (active)"},
      {"smiles": "O=C(CC1C(=O)N(c2ccccc2)C(=O)N1C1CCCCC1)Nc1ccccc1", "note": "(centres undefined)", "inhibition": "11.7%"},
      {"smiles": "C/C(=N\\N=c1/sc2ccccc2n1C)c1ccccn1", "inhibition": "-61.2%"},
      {"smiles": "Cc1ccc(N(NC(=O)C(O)(c2ccccc2)c2ccccc2)C(=O)CCl)cc1", "inhibition": "87.3% (active)"},
      {"smiles": "O=C(c1cc2sccc2n1Cc1ccccc1)N1CCCc2ccccc21", "inhibition": "34.8% (active)"},
      {"smiles": "CCN(CC)S(=O)(=O)c1cccc(NC(=O)c2cncc(Br)c2)c1", "inhibition": "-54.6%"},
      {"smiles": "COCc1cc(=O)[nH]c(=S)[nH]1", "inhibition": "-3.8%"},
      {"smiles": "c1ccc(CCn2cnc3ccccc32)cc1", "inhibition": "-43.2%"},
      {"smiles": "Cc1cc(C)c2nc3nc(C)cc(C)c3c(N)c2c1", "inhibition": "-26.5%"},
      {"smiles": "COC(=O)C(Cc1c[nH]c2ccccc12)NC(=O)c1cccs1", "note": "(centres undefined)", "inhibition": "-7.6%"},
      {"smiles": "Cc1cc(=O)[nH]c(SCC(=O)Nc2ccc(F)cc2)c1C#N", "inhibition": "-21.3%"},
      {"smiles": "CC1=NN(c2nc(-c3ccccc3)cs2)C(=O)C1", "inhibition": "3.7%"},
      {"smiles": "O=C1CC(Cc2ccc(Br)cc2)C(=O)N1c1ccccc1", "note": "(centres undefined)", "inhibition": "-19.8%"},
      {"smiles": "COc1cc(Br)cc(/C=C/c2ccc3cccc(O)c3n2)c1OC", "inhibition": "23%"},
      {"smiles": "O=C(Cc1ccccc1)NCC(=O)N1CCN(c2ccccc2)CC1", "inhibition": "-14.1%"},
      {"smiles": "CC1=C/C(=N\\NC(=S)Nc2cccnc2)CC(C)(C)C1", "inhibition": "43.4% (active)"},
      {"smiles": "O=C(C1=C(O)C(=O)N(c2nccs2)C1c1ccccc1)c1cc2ccccc2o1", "note": "(centres undefined)", "inhibition": "-8.9%"},
      {"smiles": "Cc1cc(C)c(S(=O)(=O)Nc2ccncc2)cc1C", "inhibition": "-25.9%"},
      {"smiles": "CC12CCC(C(=O)O)(c3nc(C#N)c(C#N)nc31)C2(C)C", "note": "(centres undefined)", "inhibition": "-25.8%"},
      {"smiles": "COc1ccc(S(=O)(=O)N2CCC(C(=O)N[C@@H](C)C(=O)NCc3cccc(OC)c3)CC2)cc1", "inhibition": "-4.9%"},
      {"smiles": "Cc1cc(C(=O)CSc2nnc(NCc3ccccc3)s2)c(C)n1C", "inhibition": "-18.8%"},
      {"smiles": "O=C(NNC1=Nc2ccccc2SC1)c1ccc(F)cc1", "inhibition": "18.7%"},
      {"smiles": "COP(=O)(OC)C(Nc1ccc([N+](=O)[O-])cc1)c1ccccc1", "note": "(centres undefined)", "inhibition": "-11.2%"},
      {"smiles": "CCCCCCN1C=CC(=C2C(=O)c3ccccc3C2=O)C=C1", "inhibition": "80.8% (active)"},
      {"smiles": "CCOCCCNC(=S)N1CCN(Cc2ccco2)CC1", "inhibition": "57.4% (active)"},
      {"smiles": "OC(CNc1ncnc2sccc12)c1ccccc1", "note": "(centres undefined)", "inhibition": "-2.4%"},
      {"smiles": "O=c1c2ccccc2ncn1-c1ccc2c(c1)OCCO2", "inhibition": "26.3%"},
      {"smiles": "Cc1ccc(Nc2nnc(-c3ccc4c(c3)OCO4)o2)c(C)c1", "inhibition": "-19.5%"},
      {"smiles": "Cc1ccc(-c2nc3cnccn3c2Nc2ccccc2)o1", "inhibition": "-18.2%"},
      {"smiles": "O=[N+]([O-])c1cc(CN2CCN(c3ccccc3)CC2)c(O)c2ncccc12", "inhibition": "31.8%"},
      {"smiles": "CCC(CC)c1nc(NCCC(=O)O)c2ccccc2n1", "inhibition": "-13.4%"},
      {"smiles": "COc1ccc(C(CC(=O)c2ccc(C)cc2)C(C#N)C#N)cc1OC", "note": "(centres undefined)", "inhibition": "80.7% (active)"},
      {"smiles": "O=C(Cc1ccccc1)NN1C(=O)C2C3C=CC(C3)[C@@H]2C1=O", "note": "(some centres undefined)", "inhibition": "-12.9%"},
      {"smiles": "O=C(NS(=O)(=O)Nc1ccc(Br)cn1)c1c[nH]c2ccccc12", "inhibition": "31.1%"},
      {"smiles": "C=CCn1c(COc2ccccc2)nnc1SCC(=O)N/N=C/c1cc(Cl)ccc1O", "inhibition": "39.9% (active)"},
      {"smiles": "COC(=O)c1sccc1NC(=O)CSc1ccccc1NS(=O)(=O)c1ccccc1Cl", "inhibition": "5.3%"},
      {"smiles": "Cc1ccc(/C=C2/CCc3c([nH]c4ccccc34)C2=O)cc1", "inhibition": "-61.5%"},
      {"smiles": "CC(CCN1CCOCC1)c1ccccc1", "note": "(centres undefined)", "inhibition": "-28%"},
      {"smiles": "CCN(c1ccccc1)S(=O)(=O)c1ccc2c(c1)CC(C)N2C(=O)C1CC1", "note": "(centres undefined)", "inhibition": "-12.9%"},
      {"smiles": "CCOC(=O)N1CCN(C(=O)c2cc3cc(OC)c(OC)cc3[nH]2)CC1", "inhibition": "-3.4%"},
      {"smiles": "Cc1cc2oc(=O)cc(C)c2cc1NC(=O)CCC(=O)O", "inhibition": "-10.8%"},
      {"smiles": "C#CC(=O)N(c1ccc(OC)c(OC)c1)C(C(=O)NC1CCCC1)c1cccs1", "note": "(centres undefined)", "inhibition": "79.9% (active)"},
      {"smiles": "CCOc1cccc(NC(=O)C2CC(=O)N(C)C(=Nc3ccccc3)S2)c1", "note": "(centres undefined)", "inhibition": "5.5%"},
      {"smiles": "Cc1ccccc1N(C(=O)Cc1ccsc1)C(C(=O)NC1CCCCC1)c1ccc(F)cc1", "note": "(centres undefined)", "inhibition": "-25.2%"},
      {"smiles": "O=C(c1ccccc1)N1CCN(Cc2ccc3c(c2)OCO3)CC1", "inhibition": "-5.8%"},
      {"smiles": "Cc1nc2c(=O)n(C)c(=O)n(C)c2nc1Cl", "inhibition": "94.4% (active)"},
      {"smiles": "O=C(O)c1c2c(nc3ccccc13)/C(=C/c1ccc(O)cc1)CCC2", "inhibition": "-23.9%"},
      {"smiles": "COc1cccc(CC(NC(C)=O)C(=O)NC2CCN(c3c4c(nc5ncnn35)CCC4)CC2)c1OC", "note": "(centres undefined)", "inhibition": "-26.4%"},
      {"smiles": "Cc1nc2cc(NS(=O)(=O)c3cccc4cccnc34)ccc2s1", "inhibition": "-11.7%"},
      {"smiles": "CCOC(=O)N1CCN(C(=O)c2ccc(Cn3c(=S)[nH]c4cc(C(=O)OC)ccc4c3=O)cc2)CC1", "inhibition": "-11%"},
      {"smiles": "Cc1cc(C)c2sc(N(CCN(C)C)C(=O)c3ccc4ccccc4c3)nc2c1", "inhibition": "-10.4%"},
      {"smiles": "O=C(CCl)c1ccc2c(c1)CCN2C(=O)C1CC1", "inhibition": "76.4% (active)"},
      {"smiles": "COc1ccc(-c2ccc(SC)nn2)cc1", "inhibition": "-8.7%"},
      {"smiles": "O=C(O)c1ccc(S(=O)(=O)c2ccc3c(c2)C(=O)N(c2ccc(Br)cc2)C3=O)cc1", "inhibition": "-8.2%"},
      {"smiles": "O=C(O)CCCN1C(=O)/C(=C/C=C/c2ccco2)SC1=S", "inhibition": "23.3% (active)"},
      {"smiles": "CSc1nc2c(c(=O)[nH]1)CCCC2", "inhibition": "-21.3%"},
      {"smiles": "Cc1cc(/C=C2/SC(=S)N(c3ccc([N+](=O)[O-])cc3)C2=O)c(C)n1-c1cccnc1", "inhibition": "74.8% (active)"},
      {"smiles": "COc1ccc(C(=O)N/C(=C\\c2cccs2)C(=O)N2CCN(C)CC2)cc1OC", "inhibition": "-14.2%"},
      {"smiles": "O=C1c2ccccc2-c2onc3ccc(Oc4ccccc4)c1c23", "inhibition": "86.3% (active)"},
      {"smiles": "Cc1ccc(NC(=O)CCN2CCN(C)CC2)cc1", "inhibition": "24.4%"},
      {"smiles": "CC1CN=C(N(C(=O)Nc2ccccc2)c2ccc(F)cc2)S1", "note": "(centres undefined)", "inhibition": "1.6%"},
      {"smiles": "COc1ccc(C(=O)NNC(=O)C(=O)/C=C(\\O)c2ccc(C)cc2)cc1", "inhibition": "0.6%"},
      {"smiles": "CCOC(=O)CCNC(=O)N1CCCC(Cc2ccccc2)(C(=O)OCC)C1", "note": "(centres undefined)", "inhibition": "-26.2%"},
      {"smiles": "Cc1cc(=O)oc2c(C)c(OCC(=O)N3CCC(C(=O)O)CC3)ccc12", "inhibition": "-25.2%"},
      {"smiles": "C[C@@H]1ON(C2CCCCC2)[C@H]2c3nc4ccccc4n3C[C@@H]12", "inhibition": "-10.2%"},
      {"smiles": "CCC(=O)NC(C)C(c1cccs1)N1CCN(Cc2ccccc2)CC1", "note": "(centres undefined)", "inhibition": "-18.4%"},
      {"smiles": "CCOC(=O)/C(C#N)=C/c1c(N2CCCCCC2)nc2ccccn2c1=O", "inhibition": "0.9%"},
      {"smiles": "COC(=O)c1ccccc1NC(=O)CN1CCN(Cc2ccccc2)CC1", "inhibition": "1.4%"},
      {"smiles": "O=C1c2ccccc2C(=O)C12OC2c1ccc(Cl)cc1", "note": "(centres undefined)", "inhibition": "81.6% (active)"},
      {"smiles": "COc1ccccc1CNC(=O)C(C)n1nc(C)n2c(cc3occc32)c1=O", "note": "(centres undefined)", "inhibition": "-26.7%"},
      {"smiles": "O=c1[nH]c(C2CCN(S(=O)(=O)Cc3ccccc3)CC2)nc2c1nnn2Cc1cccc(Cl)c1", "inhibition": "-7.8%"},
      {"smiles": "CC(C)N(c1ccccc1)c1ccc(NC(=S)NCCN(C)C)cc1", "inhibition": "-23.3%"},
      {"smiles": "O=Nc1ccc(O)c2ncccc12", "inhibition": "19.6%"},
      {"smiles": "O=C(NN/C(=N/S(=O)(=O)c1ccc(Cl)cc1)c1ccccc1)c1ccc(O)cc1", "inhibition": "-79.7%"},
      {"smiles": "C=CC(=O)NC(C)(C)Cc1ccccc1", "inhibition": "1.5%"},
      {"smiles": "O=C(Nc1ccnn1C1CCN(C2CCCCC2)CC1)c1ccccc1", "inhibition": "-6.5%"},
      {"smiles": "COc1ccc(S(=O)(=O)n2c([N+](=O)[O-])cnc2C)cc1OC", "inhibition": "-2.3%"},
      {"smiles": "CC1CCN(C(=O)C2CCN(S(=O)(=O)c3ccc(-n4cnnn4)cc3)CC2)CC1", "inhibition": "-10.6%"}
    ]}
  ]
}
